Each structure is given as a SMILES string. The campaign covered roughly 330,000 compounds. About 930 (0.28%) were called active. This is one part of a sample in which actives are shown more often than they occur. Unmarked numbers belong to inactive results.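 The calls were made as follows: active = inhibition of at least 40% at 20 µM, with no more than 30% in the related APOBEC3A deaminase screen; inactive = the rest.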

Chain of DNA dC->dU-editing enzyme APOBEC-3G (Homo sapiens) (Q9HC16 whole entry, looked up): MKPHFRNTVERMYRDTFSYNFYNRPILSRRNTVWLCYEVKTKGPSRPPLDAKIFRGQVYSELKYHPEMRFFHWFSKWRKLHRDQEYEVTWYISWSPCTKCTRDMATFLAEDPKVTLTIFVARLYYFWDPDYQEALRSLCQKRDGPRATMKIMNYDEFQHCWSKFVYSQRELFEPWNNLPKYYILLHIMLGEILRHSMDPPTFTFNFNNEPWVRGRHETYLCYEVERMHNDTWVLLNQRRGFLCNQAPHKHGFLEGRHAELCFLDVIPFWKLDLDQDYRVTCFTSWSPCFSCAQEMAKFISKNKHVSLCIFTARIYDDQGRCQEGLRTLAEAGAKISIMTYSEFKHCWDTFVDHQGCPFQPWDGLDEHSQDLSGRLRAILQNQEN

This experiment concerns the target DNA dC->dU-editing enzyme APOBEC-3G (Homo sapiens) (UniProt Q9HC16). The experiment is described as follows: APOBEC3G DNA deaminase inhibitors, primary screen, biochemical, fluorescence, single-stranded DNA substrate, uHTS (AID 493012).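 Also: plate controls were DMSO wells with A3G for no effect and wells lacking A3G enzyme for full effect.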 Conditions: recombinant A3G, ssDNA deamination FAM/TAMRA fluorescence; at 20 µM; hits give high values.
One may read the inhibition as the drop in the measured response relative to a control, in per cent. Consider `COC(=O)N(c1ccc(OC)cc1)P1(=S)OCCC(C)O1` (stereo not given), for which the inhibition is 69.7% (active).

Turning to `Cc1cccc(-n2c(O)c(/C=N/N3CCOCC3)c(=O)[nH]c2=S)c1`, the inhibition is -9.2%.

On to `CCCC[N+]1(C)C2CC(OC(=O)C(CO)c3ccccc3)CC1C1OC12` (stereo not given), for which the inhibition is -0.137%.

With `Cn1c(O)c(C=NCCN2CCNCC2)c(=O)n(C)c1=O`, the inhibition is -1.92%.

Regarding `CCN1CCN(Cc2cc(OC)c3c(c2)OCO3)CC1`, the inhibition is -5.01%.

These data come from PubChem BioAssay AID493012 (Sanford-Burnham Center for Chemical Genomics, 2011).
